{"source": "PubChem BioAssay AID686960", "about": "(The Scripps Research Institute Molecular Screening Center, 2013)", "assay": "inhibitors of DNA CAG/GTC TO-PRO-1 complex, dose response, counter-screen for rCAG RNA repeat binder project, biochemical, fluorescence, TO-PRO-1 dye (AID 686960)", "conditions": "DNA CAG/GTC duplex TO-PRO-1 dye displacement fluorescence", "note": "The list shows a part of the results. Values without a mark were called inactive. Cut-off read from the data, not from the text of the source: active = IC50 below about 10 µM; inactive = the rest."}
{"compound": "O=C1CC(=O)N(Cc2ccccc2)C(=O)N1CCCCCCN1C(=O)CC(=O)N(Cc2ccccc2)C1=O", "values": [{"measurement": "IC50", "value": 11.5, "unit": "µM"}]}
